Measured values: PubChem BioAssay (NCATS)
Values joined by “and” are separate entries in the source; they are usually repeats but may differ in a detail not shown here. Identical values can stand only once. Records with an inconclusive call do not appear. A call without a number means that no potency is given here. Some compounds were tested as several samples or in several runs, with calls that do not always agree. Active and inactive are the calls of the source. Unless noted, calls follow the shape of the dose curve; as a rule, active = well fitted curve in the direction sought with a large enough effect; inconclusive = small, poorly fitted or top-dose-only effect, or another doubt; inactive = no such curve, though single readings can be large; an effect the other way counts as inactive or inconclusive.

Tests used:
[1] = molecular target: Flap endonuclease 1 (Homo sapiens) (UniProt P39748); assay: qHTS Validation Assay for the Inhibitors of Human Flap endonuclease 1 (FEN1) (AID 488816); also: potency is read from the fitted curve at half-maximal effect
Flap endonuclease 1 (Homo sapiens), sequence (P39748 whole entry, looked up): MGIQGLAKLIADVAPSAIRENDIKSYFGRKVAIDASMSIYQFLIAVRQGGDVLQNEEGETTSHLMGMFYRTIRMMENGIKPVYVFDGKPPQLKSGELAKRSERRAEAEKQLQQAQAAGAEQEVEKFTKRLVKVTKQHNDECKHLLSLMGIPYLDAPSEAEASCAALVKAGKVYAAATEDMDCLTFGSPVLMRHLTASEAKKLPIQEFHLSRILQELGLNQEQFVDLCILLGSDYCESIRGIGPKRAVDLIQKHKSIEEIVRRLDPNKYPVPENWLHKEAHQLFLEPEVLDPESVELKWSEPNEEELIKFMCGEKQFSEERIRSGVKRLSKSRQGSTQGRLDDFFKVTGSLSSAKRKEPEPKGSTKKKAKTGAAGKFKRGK
Procedure, shortened: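 Readings taken at 0 and 15 min after starting the reaction with 50 nM (final) substrate supplied the signal. Compounds had first sat with 10 nM FEN1 reagent for 15 min at room temperature. Values come from Hill-equation concentration-response fits.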

[2] = molecular target: M-phase phosphoprotein 8 (Homo sapiens) (UniProt Q99549); assay: qHTS Validation Assay for Inhibitors for MPP8 Chromodomain Interactions with Methylated Histone Tails (AID 488949); also: nearly all actives have a fitted effect of over 55% in size; also: potency is read from the fitted curve at half-maximal effect
Procedure, shortened: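 Chemiluminescent proximity assay: histidine-tag capture via nickel acceptor beads, biotin peptide via streptavidin donor beads. Protein and peptide each at 50 nM, pH 7.4, with 30 min incubations at room temperature for complex formation, compound exposure and bead binding.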

[3] = molecular target: Chromobox protein homolog 1 (Homo sapiens) (UniProt P83916); assay: qHTS Validation Assay for Inhibitors of HP1-beta Chromodomain Interactions with Methylated Histone Tails (AID 488953); also: nearly all actives have a fitted effect of over 50% in size; also: potency is read from the fitted curve at half-maximal effect
Chromobox protein homolog 1 (Homo sapiens), sequence (P83916 whole entry, looked up): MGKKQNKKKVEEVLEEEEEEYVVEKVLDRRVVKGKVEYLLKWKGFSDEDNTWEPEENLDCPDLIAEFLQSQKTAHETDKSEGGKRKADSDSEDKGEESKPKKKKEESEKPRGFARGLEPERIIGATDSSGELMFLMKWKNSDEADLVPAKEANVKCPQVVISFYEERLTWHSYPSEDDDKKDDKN
Procedure, shortened: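 Measured as loss of AlphaScreen luminescence from streptavidin donor and nickel acceptor beads (10 ug/mL final) bridging HP1-beta and biotin-H3(1-18)K9me3, each 50 nM. Compounds met the preassembled complex for 30 min at RT.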

[4] = molecular target: Methanococcus maripaludis chaperonin (MmCpn) (UniProt Q6LX38); assay: High-Throughput Screening for Modulators of Cytosolic Chaperonin Activity: MmCpn Primary Screen (AID 488978)
Procedure, shortened: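 HTRF readout (320 nm excitation, 590/665 nm emission) of ADP generated by 50 nM MmCpn hydrolysing 30 uM ATP during 10 min at 37C; compound preincubated 5 min RT.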

[5] = molecular target: D(1A) dopamine receptor (Homo sapiens) (UniProt P21728); assay: HTS Assay for Allosteric Agonists of the Human D1 Dopamine Receptor: Primary Screen for Agonists (AID 488981); also: potency is read from the fitted curve at half-maximal effect
D(1A) dopamine receptor (Homo sapiens), sequence (P21728 whole entry, looked up): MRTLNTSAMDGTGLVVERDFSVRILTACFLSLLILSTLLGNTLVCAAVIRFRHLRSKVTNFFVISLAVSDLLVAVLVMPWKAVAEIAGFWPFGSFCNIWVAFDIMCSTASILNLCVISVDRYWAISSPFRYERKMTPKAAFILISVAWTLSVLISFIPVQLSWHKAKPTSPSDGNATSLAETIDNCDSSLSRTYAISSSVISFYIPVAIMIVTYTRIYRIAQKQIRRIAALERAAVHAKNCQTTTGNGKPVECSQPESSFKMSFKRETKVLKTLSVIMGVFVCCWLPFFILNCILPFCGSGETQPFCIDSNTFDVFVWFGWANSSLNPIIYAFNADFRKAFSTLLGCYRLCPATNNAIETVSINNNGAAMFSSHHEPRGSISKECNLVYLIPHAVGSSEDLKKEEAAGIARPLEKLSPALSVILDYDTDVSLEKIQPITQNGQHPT
Procedure, shortened: (§1)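 Calcium flux in an inducible, force-coupled HEK293 Trex D1 line (overnight at 30 C): agonist mode is the 180 s kinetic read after compound; potentiator mode is the following 180 s read after dopamine at EC20.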

[6] = molecular target: D(1A) dopamine receptor (Homo sapiens) (UniProt P21728); assay: HTS Assay for Allosteric Agonists of the Human D1 Dopamine Receptor: Primary Screen for Potentiators (AID 488982); also: potency is read from the fitted curve at half-maximal effect
Procedure, shortened: as §1

[7] = molecular target: D(1A) dopamine receptor (Homo sapiens) (UniProt P21728); assay: HTS Assay for Allosteric Agonists of the Human D1 Dopamine Receptor: Primary Screen for Antagonists (AID 488983);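 also: calcium flux response to an EC80 dopamine challenge measured with no-wash dye; nearly all actives have a fitted effect of over 65% in size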; also: potency is read from the fitted curve at half-maximal effect
Procedure, shortened: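 Screening of inducible HEK293 T-REx D1 cells: compound first, EC80 dopamine 180 s later, each phase read kinetically for calcium over 180 s.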

[8] = molecular target: ATPase family AAA domain-containing protein 5 (Homo sapiens) (UniProt Q96QE3); assay: Validation screen for small molecules that inhibit ELG1-dependent DNA repair in human embryonic kidney (HEK293T) cells expressing luciferase-tagged ELG1 (AID 493107); also: nearly all actives have a fitted effect of over 70% in size; also: potency is read from the fitted curve at half-maximal effect
Procedure, shortened: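 Quantitative HTS in HEK293T cells carrying luciferase-tagged ELG1, stimulated with 5-fluorouridine alongside compound for 16 hr. Loss of luciferase signal marks inhibition of ELG1 response.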

[9] = qHTS for Inhibitors of Cell Surface uPA Generation: Validation Assay (AID 493164);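 also: RAW 264.7 macrophage cells exposed to compound for 18 h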
Procedure, shortened: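 RAW 264.7, 4000 cells/well, o/n plating; cpd 7-pt 1:5 dilution 2.45 nM–38.3 uM final; 18 h, 37 C/5% CO2; ATP-Lite, 5 s luminescence exposure.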

[10] = molecular target: Phosphoglycerate kinase, glycosomal (Trypanosoma brucei brucei) (UniProt P07378); assay: qHTS Validation Assay to Find Inhibitors of Phosphoglycerate Kinase (AID 504547); also: potency is read from the fitted curve at half-maximal effect
Phosphoglycerate kinase, glycosomal (Trypanosoma brucei brucei), sequence (P07378 whole entry, looked up): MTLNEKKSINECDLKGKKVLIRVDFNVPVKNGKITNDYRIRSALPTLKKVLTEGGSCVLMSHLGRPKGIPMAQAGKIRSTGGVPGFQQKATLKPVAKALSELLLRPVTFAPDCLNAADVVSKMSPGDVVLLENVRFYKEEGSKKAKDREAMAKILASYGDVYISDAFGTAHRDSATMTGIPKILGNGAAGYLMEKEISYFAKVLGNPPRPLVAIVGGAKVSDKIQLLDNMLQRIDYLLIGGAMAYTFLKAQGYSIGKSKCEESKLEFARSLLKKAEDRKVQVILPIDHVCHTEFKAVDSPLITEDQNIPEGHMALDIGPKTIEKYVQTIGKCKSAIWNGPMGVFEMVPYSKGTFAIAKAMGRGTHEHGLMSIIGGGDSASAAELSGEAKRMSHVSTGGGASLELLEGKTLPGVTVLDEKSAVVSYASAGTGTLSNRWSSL
Procedure, shortened: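 Inhibition of the enzyme is judged by a Kinase-Glo Plus luminescent signal following a one-hour incubation at room temperature. Because 1,3-BPG is unstable, it is made in situ by GAPDH at 100nM final; no-PGK wells define the baseline.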

[11] = molecular target: phosphoglycerate mutase (Leishmania major) (UniProt Q4Q090); assay: qHTS Validation Assay to Find Inhibitors of Phosphoglycerate Mutase (AID 504548);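 also: end-point luminescence from Kinase-GloPlus after the PGAM reaction; series mostly up to about 58 µM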
Procedure, shortened: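 Inhibition of L. major PGAM was assessed by Kinase-GloPlus luminescence following a 45-minute room-temperature reaction with enzyme at 1.25nM final.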

[12] = Inducers of the Endoplasmic Reticulum Stress Response (ERSR) in human glioma: Validation (AID 504836)
Procedure, shortened: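 ERSR induction read as luciferase luminescence (Bright-Glo, 10 min at room temperature) in stably transfected human U87-MG glioma cells exposed to compounds for 16 h, using GRP78 as sensor.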

[13] = molecular target: Ubiquitin carboxyl-terminal hydrolase 1 (Homo sapiens) (UniProt O94782); assay: Inhibitors of USP1/UAF1: Pilot qHTS (AID 504865); also: nearly all actives have a fitted effect of over 35% in size; also: potency is read from the fitted curve at half-maximal effect
Ubiquitin carboxyl-terminal hydrolase 1 (Homo sapiens), sequence (O94782 whole entry, looked up): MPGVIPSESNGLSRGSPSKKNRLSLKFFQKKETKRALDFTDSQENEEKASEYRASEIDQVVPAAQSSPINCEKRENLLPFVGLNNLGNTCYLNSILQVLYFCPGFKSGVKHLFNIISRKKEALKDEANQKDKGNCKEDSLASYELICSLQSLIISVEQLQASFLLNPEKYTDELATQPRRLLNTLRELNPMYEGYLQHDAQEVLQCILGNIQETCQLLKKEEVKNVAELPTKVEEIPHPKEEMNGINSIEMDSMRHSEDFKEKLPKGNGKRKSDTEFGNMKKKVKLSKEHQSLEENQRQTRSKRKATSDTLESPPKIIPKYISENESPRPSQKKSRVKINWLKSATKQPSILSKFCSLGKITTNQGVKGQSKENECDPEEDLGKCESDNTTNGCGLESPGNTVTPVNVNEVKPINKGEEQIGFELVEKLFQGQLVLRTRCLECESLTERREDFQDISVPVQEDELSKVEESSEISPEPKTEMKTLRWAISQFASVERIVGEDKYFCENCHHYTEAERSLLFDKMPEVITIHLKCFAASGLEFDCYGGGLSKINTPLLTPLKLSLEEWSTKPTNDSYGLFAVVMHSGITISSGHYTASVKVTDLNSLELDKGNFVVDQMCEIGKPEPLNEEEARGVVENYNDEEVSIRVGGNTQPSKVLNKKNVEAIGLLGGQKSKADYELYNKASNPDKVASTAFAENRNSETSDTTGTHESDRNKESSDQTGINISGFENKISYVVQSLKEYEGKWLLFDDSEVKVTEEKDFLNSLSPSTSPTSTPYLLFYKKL
Procedure, shortened: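 Enzyme-free wells gave the negative control, while test wells held 1nM USP1/UAF1 preincubated with compound for 15 min at room temperature. Ub-Rho at 150nM final started the reaction, and fluorescence at 480/540 nm was recorded kinetically.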

[14] = molecular target: Peptidyl-prolyl cis-trans isomerase NIMA-interacting 1 (Homo sapiens) (UniProt Q13526); assay: qHTS Validation Assay to Find Inhibitors of Pin1 (AID 504536; active = well fitted inhibition curve with a large enough effect in the polarisation, with a control signal flat, not every such curve was filed as active; the % refers to the polarisation; also: potency is read from the fitted curve at half-maximal effect)
Peptidyl-prolyl cis-trans isomerase NIMA-interacting 1 (Homo sapiens), sequence (Q13526 whole entry, looked up): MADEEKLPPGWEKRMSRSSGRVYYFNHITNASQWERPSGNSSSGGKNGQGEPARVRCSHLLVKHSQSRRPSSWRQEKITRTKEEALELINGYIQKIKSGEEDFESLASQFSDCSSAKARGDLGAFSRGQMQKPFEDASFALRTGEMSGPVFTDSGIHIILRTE
Procedure, shortened: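 Fluorescence polarization competition: compounds (titration) displace HiFluor-488-labeled Pin1-1b peptide from Pin1 (0.3 uM final) in pH 7.5 HEPES buffer with DTT, 10 min at room temperature; %Activity normalized to no-enzyme wells, curves fitted.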

[15] = molecular target: Transient receptor potential cation channel subfamily V member 1 (Homo sapiens) (UniProt Q8NER1); assay: HTS Assay for Compounds that Act as Enhancers of the Vanilloid Receptor 1 (AID 488979)
Transient receptor potential cation channel subfamily V member 1 (Homo sapiens), sequence (Q8NER1 whole entry, looked up): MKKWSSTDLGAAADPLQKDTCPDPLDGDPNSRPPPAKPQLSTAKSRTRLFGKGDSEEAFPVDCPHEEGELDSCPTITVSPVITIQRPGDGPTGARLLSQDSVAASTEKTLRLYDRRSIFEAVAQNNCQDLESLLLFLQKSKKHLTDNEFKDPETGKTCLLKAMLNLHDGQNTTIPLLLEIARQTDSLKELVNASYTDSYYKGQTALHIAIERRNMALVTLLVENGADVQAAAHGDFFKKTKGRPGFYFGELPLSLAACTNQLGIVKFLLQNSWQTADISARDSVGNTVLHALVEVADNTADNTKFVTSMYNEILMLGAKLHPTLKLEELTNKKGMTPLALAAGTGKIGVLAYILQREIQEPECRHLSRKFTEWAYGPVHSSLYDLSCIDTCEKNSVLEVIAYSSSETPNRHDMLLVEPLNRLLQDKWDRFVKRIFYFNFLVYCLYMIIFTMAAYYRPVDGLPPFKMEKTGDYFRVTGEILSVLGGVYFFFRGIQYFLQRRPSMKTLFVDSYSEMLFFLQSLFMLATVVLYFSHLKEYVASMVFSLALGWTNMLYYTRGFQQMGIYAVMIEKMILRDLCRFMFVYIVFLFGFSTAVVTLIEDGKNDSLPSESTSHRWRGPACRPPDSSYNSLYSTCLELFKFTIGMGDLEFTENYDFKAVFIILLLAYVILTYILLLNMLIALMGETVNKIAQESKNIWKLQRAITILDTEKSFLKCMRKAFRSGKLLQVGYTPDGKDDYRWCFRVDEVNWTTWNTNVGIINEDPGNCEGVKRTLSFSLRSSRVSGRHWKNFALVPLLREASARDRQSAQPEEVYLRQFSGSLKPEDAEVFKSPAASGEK
Procedure, shortened: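 Calcium influx kinetics via Fluo-8 (480/520 nm) in TRPV1-expressing cells, 2000/well cultured overnight at 35.5C. Compound-alone read 3 min (agonist phase), followed by EC20 capsaicin challenge for 2 min (enhancer phase).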

[16] = molecular target: Thyrotropin-releasing hormone receptor (Homo sapiens) (UniProt P34981); assay: qHTS for Small Molecule Agonists and Allosteric Enhancers of Human TRH Receptor: Validation Screen for Agonists (AID 493127;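 active = calcium activation more than 3 SD above the typical response in the agonist read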;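 also: intracellular calcium rise by fluo-8 fluorescence before TRH EC20 addition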); conditions: TRH receptor agonist cell assay; at 2 µM; stronger effect = higher value
Thyrotropin-releasing hormone receptor (Homo sapiens), sequence (P34981 whole entry, looked up): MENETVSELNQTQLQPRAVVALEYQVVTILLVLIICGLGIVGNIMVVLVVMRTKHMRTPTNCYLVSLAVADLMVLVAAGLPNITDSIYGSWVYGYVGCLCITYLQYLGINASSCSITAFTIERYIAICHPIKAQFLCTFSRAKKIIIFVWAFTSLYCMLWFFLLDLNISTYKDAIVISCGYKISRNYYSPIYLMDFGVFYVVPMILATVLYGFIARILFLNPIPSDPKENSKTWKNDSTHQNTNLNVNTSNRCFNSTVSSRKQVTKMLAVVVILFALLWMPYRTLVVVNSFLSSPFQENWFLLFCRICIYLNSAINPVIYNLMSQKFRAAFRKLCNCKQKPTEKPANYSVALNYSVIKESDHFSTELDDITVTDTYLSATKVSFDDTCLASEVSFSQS
Procedure, shortened: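 Gq-coupled calcium mobilization in TRHR cells after compound addition, monitored kinetically with fluo-8 dye on an FDSS reader.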

[17] = molecular target: Galactokinase (Homo sapiens) (UniProt P51570); assay: qHTS Validation Assay for Inhibitors of Human Galactokinase (GALK) (AID 493189)
Galactokinase (Homo sapiens), sequence (P51570 whole entry, looked up): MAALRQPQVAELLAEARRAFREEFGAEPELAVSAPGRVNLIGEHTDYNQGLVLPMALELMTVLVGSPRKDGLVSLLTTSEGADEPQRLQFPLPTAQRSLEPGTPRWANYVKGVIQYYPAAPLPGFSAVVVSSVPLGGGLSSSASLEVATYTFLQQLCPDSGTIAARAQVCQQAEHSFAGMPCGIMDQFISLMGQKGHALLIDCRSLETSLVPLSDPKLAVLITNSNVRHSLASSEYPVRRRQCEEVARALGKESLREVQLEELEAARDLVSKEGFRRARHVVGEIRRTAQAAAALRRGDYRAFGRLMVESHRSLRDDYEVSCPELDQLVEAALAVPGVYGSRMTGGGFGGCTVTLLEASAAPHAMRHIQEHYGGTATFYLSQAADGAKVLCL
Procedure, shortened: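 Enzyme activity is inferred from ATP consumption: human GALK phosphorylates galactose (100 uM) using 35 uM ATP for 1 h at room temperature, and luciferase-based Kinase-Glo Plus reports unconsumed ATP.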

[18] = Validation screen for small molecules that induce DNA re-replication in SW480 colon adenocarcinoma cells (AID 504364); also: potency is read from the fitted curve at half-maximal effect
Procedure, shortened: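 Cells are treated 48 hr with test compound, stained 40 min with Hoechst at 37 C, and scanned for nuclear fluorescence; compounds inducing re-replication increase nuclei with elevated intensity.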

[19] = molecular target: ATP-dependent 6-phosphofructokinase (Trypanosoma brucei brucei) (UniProt O15648); assay: qHTS Assay to Find Inhibitors of T. brucei phosphofructokinase: hit validation (AID 492961);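 also: luminescence reports ADP formed as PFK phosphorylates fructose-6-phosphate with ATP; series mostly up to about 51 µM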
ATP-dependent 6-phosphofructokinase (Trypanosoma brucei brucei), sequence (O15648 whole entry, looked up): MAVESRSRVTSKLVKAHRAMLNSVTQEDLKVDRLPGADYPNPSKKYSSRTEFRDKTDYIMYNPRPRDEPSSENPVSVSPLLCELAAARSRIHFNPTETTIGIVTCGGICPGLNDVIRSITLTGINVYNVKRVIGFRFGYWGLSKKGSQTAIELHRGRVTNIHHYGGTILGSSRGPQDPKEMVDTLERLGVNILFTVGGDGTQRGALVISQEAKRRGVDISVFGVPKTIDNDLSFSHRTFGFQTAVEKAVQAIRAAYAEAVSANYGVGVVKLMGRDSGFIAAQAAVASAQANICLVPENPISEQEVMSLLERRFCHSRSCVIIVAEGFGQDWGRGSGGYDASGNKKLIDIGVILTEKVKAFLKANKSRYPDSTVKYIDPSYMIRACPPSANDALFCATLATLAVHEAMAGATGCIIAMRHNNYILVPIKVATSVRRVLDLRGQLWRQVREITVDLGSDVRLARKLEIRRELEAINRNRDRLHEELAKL
Procedure, shortened: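 In this biochemical qHTS validation, titrated compounds were tested against 1.25 nM PFK with 0.1 mM ATP and 0.5 mM F6P. Percent activity came from controls lacking or containing enzyme.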

Row | SMILES | Potency [1] | Potency [2] | Potency [3] | outcome [4] | Potency [5] | Potency [6] | Potency [7] | Potency [8] | outcome [9] | Potency [10] | outcome [11] | outcome [12] | Potency [13] | Potency [14] | outcome [15] | activation [16] | outcome [17] | Potency [18] | outcome [19]
1 | Cc1cccc(C)c1NC(=O)CN1CCCC1=O | inactive | inactive | inactive | inactive | inactive | inactive | inactive | inactive | inactive | inactive | inactive | inactive | inactive |  |  |  |  |  | 
2 | Cc1cc2c(C(C)C)c(O)c(O)c(C=O)c2c(O)c1-c1c(C)cc2c(C(C)C)c(O)c(O)c(C=O)c2c1O | 11.9 µM (active) | 15 µM (active) | 10 µM (active) |  | 22.4 µM (active) |  |  | 8.2 µM (active) |  |  |  | inactive | 22.4 µM (active) and 31.6 µM (active) and 10 µM (active) | 9.53 µM (active) |  |  |  |  | 
3 | COc1ccc(Cc2nccc3cc(OC)c(OC)cc23)cc1OC | inactive | inactive | 0.006 µM (active) |  |  |  |  |  |  |  |  | inactive | inactive and 50.1 µM (active) |  | inactive | -0.312% (inactive) | inactive | inactive | 
4 | COc1cc2c(c(OC)c1OC)-c1ccc(OC)c(=O)cc1[C@@H](NC(C)=O)CC2 | inactive |  | inactive |  |  |  |  |  |  |  |  | inactive | inactive |  |  |  |  | 0.058 µM (active) | 
5 | CCCC(C)(COC(N)=O)COC(=O)NC(C)C (centres undefined) | inactive | inactive | 0.006 µM (active) | inactive | inactive | inactive | inactive | inactive | inactive | inactive | inactive | inactive | inactive | inactive | inactive | -0.188% (inactive) | inactive | inactive | 
6 | CCC1C(=O)OCC1Cc1cncn1C (centres undefined) | inactive | inactive |  |  |  |  |  |  |  |  |  | inactive | inactive |  |  |  |  |  | 
7 | CC[N+](CC)(CC)CC | inactive | inactive |  |  |  |  |  |  |  |  |  | inactive | inactive |  | inactive |  | inactive | inactive | inactive
8 | Fc1ccc(C(OCCN2CCN(CCCc3ccccc3)CC2)c2ccc(F)cc2)cc1 | inactive | 15.8 µM (active) | 39.8 µM (active) | inactive | inactive | inactive | inactive | 23.1 µM (active) | inactive | inactive | inactive | inactive |  | inactive | inactive | -5.62% (inactive) | inactive |  | 
9 | C=C(C)[C@H]1Cc2c(ccc3c2O[C@@H]2COc4cc(OC)c(OC)cc4[C@@H]2C3=O)O1 | inactive | inactive | 35.5 µM (active) | inactive | inactive | inactive | inactive |  | inactive | inactive | inactive | inactive |  | inactive | inactive | 1.25% (inactive) | inactive | 0.92 µM (active) | 
10 | CC(COc1ccccc1)N(CCCl)Cc1ccccc1 (centres undefined) | inactive | inactive | 0.0095 µM (active) |  |  |  |  |  |  |  |  | inactive | inactive |  |  |  |  |  | 
11 | CC(C)=CCOc1c2occc2cc2ccc(=O)oc12 | inactive | inactive |  | inactive | inactive | inactive | inactive | inactive | inactive | inactive | inactive | inactive | inactive | inactive |  |  |  |  | 
12 | CC(=O)[C@H]1CC[C@H]2[C@@H]3CC[C@H]4C[C@](C)(O)CC[C@]4(C)[C@H]3CC[C@]12C | inactive | inactive | inactive | inactive | inactive | inactive | inactive | inactive | inactive | inactive | inactive | inactive | inactive | inactive |  |  |  |  | inactive
13 | Cc1ncc(CNC(=O)N(CCCl)N=O)c(N)n1 | inactive | inactive | inactive | inactive | inactive | inactive | inactive | inactive | inactive | inactive | inactive | inactive | inactive | inactive | inactive | 1.5% (inactive) | inactive | inactive | 
14 | NCC(O)c1ccc(O)cc1 (centres undefined) | inactive | inactive | inactive | inactive | inactive | inactive | inactive | inactive | inactive | inactive | inactive | inactive | inactive | inactive | inactive | 0.812% (inactive) | inactive | inactive | 
15 | COc1ccccc1N1CCNCC1 | inactive | inactive | inactive | inactive | inactive | inactive |  | inactive | inactive | inactive | inactive | inactive | inactive | inactive | inactive | -7.69% (inactive) | inactive | inactive | inactive
16 | O=c1c(O)c(-c2ccc(O)c(O)c2)oc2cc(O)cc(O)c12 | 2.38 µM (active) | 39.8 µM (active) and inactive |  |  |  | 4.11 µM (active) |  | 20.6 µM (active) |  | 7.57 µM (active) |  | inactive |  |  |  |  |  |  | 
17 | CN1C[C@H](CNC(=O)OCc2ccccc2)C[C@@H]2c3cccc4c3c(cn4C)C[C@H]21 | inactive | inactive | 44.7 µM (active) | inactive | inactive | inactive | 0.447 µM (active) |  | inactive | inactive | inactive | inactive | inactive |  |  | 7.38% (inactive) | inactive |  | 
